Test system: Vero E6 infected with SARS-CoV-2
Assay: inhibition of SARS-CoV-2 cytopathic effect; higher = more antiviral protection, active = above 15
Conditions: 48 h

Measured: inhibition of SARS-CoV-2 cytopathic effect

N#C[C@@H]1C[C@@H]2C[C@@H]2N1C(=O)[C@@H](N)C12CC3CC(CC(O)(C3)C1)C2
inactive: 1 nM -1.01% | 8.33 nM -0.66% | 100 nM 0.62% | 833.33 nM 0.34% | 10000 nM 2.08%

COC(=O)C1=C(C)NC(C)=C(C(=O)OC2CCCN(Cc3ccccc3)C2)C1c1cccc([N+](=O)[O-])c1 (stereo not given) [benidipine]
inactive: 1 nM -0.65% | 8.33 nM -0.51% | 100 nM -1.47% | 833.33 nM -0.97% | 10000 nM -3.67%

C[C@@H]1O[C@@H](O[C@H]2[C@H](Oc3cc(O)c4c(c3)O[C@H](c3ccc(O)cc3)CC4=O)O[C@H](CO)[C@@H](O)[C@@H]2O)[C@H](O)[C@H](O)[C@H]1O [Naringin (Naringoside)]
inactive: 1 nM -3.68% | 8.33 nM -1.36% | 100 nM -3.02% | 833.33 nM -1.1% | 10000 nM 1.71%

From the supplement of paper PMC13380429
